Assay outcomes: PubChem BioAssay, National Center for Advancing Translational Sciences (NCATS)
NPR1 antag: antagonists of human natriuretic peptide receptor Npr1; P16066; HEK293 hNpr1 GloSensor cGMP, ANP-stimulated luminescence; Potency, µM (series often up to 46.3 µM), for inactives: top-dose activity change, negative = inhibition, actives largely listed as inhibitors; hit rate 1.6% among 76,000; AID 1347048; calls by dose curve; note: nearly all actives have a fitted effect of over 60% in size
Target sequence (P16066 whole entry, looked up): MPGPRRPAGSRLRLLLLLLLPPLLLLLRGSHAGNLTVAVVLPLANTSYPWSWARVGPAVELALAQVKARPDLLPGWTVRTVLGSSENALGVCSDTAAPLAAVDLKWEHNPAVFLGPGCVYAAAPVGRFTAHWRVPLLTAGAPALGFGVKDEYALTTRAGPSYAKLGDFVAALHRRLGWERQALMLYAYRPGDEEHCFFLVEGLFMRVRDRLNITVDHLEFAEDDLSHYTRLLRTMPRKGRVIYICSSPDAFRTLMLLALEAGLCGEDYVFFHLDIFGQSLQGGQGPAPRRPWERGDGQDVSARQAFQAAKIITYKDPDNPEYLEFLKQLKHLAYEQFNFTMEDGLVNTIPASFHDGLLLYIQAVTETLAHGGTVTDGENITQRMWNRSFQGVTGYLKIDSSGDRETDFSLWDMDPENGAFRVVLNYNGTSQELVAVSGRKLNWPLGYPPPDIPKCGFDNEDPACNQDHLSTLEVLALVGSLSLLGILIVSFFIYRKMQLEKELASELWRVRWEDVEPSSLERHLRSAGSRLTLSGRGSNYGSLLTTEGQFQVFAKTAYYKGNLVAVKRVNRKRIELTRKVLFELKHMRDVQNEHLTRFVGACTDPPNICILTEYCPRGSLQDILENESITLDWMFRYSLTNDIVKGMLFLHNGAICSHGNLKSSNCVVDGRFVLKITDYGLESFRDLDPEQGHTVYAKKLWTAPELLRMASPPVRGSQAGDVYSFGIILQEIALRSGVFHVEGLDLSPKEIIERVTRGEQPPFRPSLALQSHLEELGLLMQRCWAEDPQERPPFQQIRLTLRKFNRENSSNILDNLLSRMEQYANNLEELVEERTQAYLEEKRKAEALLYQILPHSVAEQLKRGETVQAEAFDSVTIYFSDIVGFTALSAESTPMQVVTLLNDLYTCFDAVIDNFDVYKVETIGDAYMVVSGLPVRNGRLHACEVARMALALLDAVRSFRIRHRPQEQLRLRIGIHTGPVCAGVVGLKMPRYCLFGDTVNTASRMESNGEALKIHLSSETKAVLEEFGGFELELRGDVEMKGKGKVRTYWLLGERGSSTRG
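Compound pre-incubated 30 min at room temperature on GloSensor-loaded HEK293 cells stably carrying hNpr1 and the pGS-40F cGMP biosensor. Stimulation uses hNppA at 0.1 nM final; luminescence is taken at baseline and 20 min post-agonist.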
3T3 cytotox: kills NIH 3T3 cells; Potency, µM (top dose mostly 96.7 µM), inactives show at the highest dose activity change, negative = cytotoxicity, hits mostly inhibitors; AID 1345082; hit rate 4.3% among 94,000; NIH 3T3 viability, CellTiter-Glo ATP luminescence, 48-72 h; note: nearly all actives have a fitted effect of over 55% in size
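First NIH 3T3 cells are plated at 400 cells/well; next compound is pinned in; then plates incubate 48 or 72 hr at 37 °C; finally CellTiter-Glo is added and luminescence read after 10 min.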
GPT2 inhibitor: blocks human glutamate pyruvate transaminase 2. Potency, µM (series often up to 57.7 µM), without a hit: at the highest dose activity change, negative = inhibition, actives largely listed as inhibitors. Recombinant GPT2, coupled pyruvate oxidase/HRP Amplex Red fluorescence. Q8TD30. hit rate 0.25% among 100,000; note: nearly all actives have a fitted effect of over 60% in size
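Recombinant GPT2 (10ng/uL) with 250uM a-KG and 2mM L-alanine, 30 min at room temperature, in HEPES pH 7.5 buffer. Pyruvate detected by pyruvate oxidase/HRP/Amplex Red fluorescence after 30 min in the dark; AOA (50uM) as positive control.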
Luciferase inh: inhibitors of firefly (Photinus pyralis) luciferase; P08659; purified P. pyralis luciferase, luminescence, biochemical; Potency, µM (top dose mostly 115 µM), most hits filed as inhibitors; hit rate 2.5% among 76,000; AID 1347043; note: nearly all actives have a fitted effect of over 65% in size
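Purified P. pyralis luciferase (10nM final) in 50mM Tris acetate pH 7.5, 10mM Mg acetate, 0.01% Tween-20, 0.05% BSA with 10uM D-luciferin and 10uM ATP. Compounds titrated qHTS. Luminescence imaged on CCD.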
HEK cytotox: kills HEK 293 cells. Potency, µM (doses to about 115 µM), inactives show top-dose activity change, negative = cytotoxicity, actives largely listed as inhibitors. hit rate 6.6% among 94,000. HEK 293 viability, ATP luminescence (CellTiter-Glo), 48-72 h; note: nearly all actives have a fitted effect of over 60% in size
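250 HEK 293 cells/well; compound by pintool; incubated 48 or 72 hr at 37 degree Celsius; CellTiter-Glo added, 10 min RT, luminescence imaged.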
Numbers without * were called inactive; i = inactive; ? = inconclusive; . = not tested or not shown; [ ] = remark or other dose. A selection: hits, their analogues and other compounds. The true share with any hit is near 10%. Unless noted, calls come from the whole dose curve; as a rule, active = well fitted curve in the direction sought with a large enough effect; inconclusive = small, poorly fitted or top-dose-only effect, or another doubt; inactive = no such curve, though single readings can be large; an effect the other way counts as inactive or inconclusive. % is set by controls: 0 for no effect and ±100 for the full control effect; potency is the fitted concentration of half-maximal effect.

SMILES	NPR1 antag	3T3 cytotox	GPT2 inhibitor	Luciferase inh	HEK cytotox
CN(C)CCNC(=O)c1nc2nc(-c3ccccc3)c(-c3ccc(Cl)cc3)cc2n1C	-3.5%[70.6 µM]	25.1µM*	-4.5%[88.5 µM]	i	39.8µM*
Cc1cc(N2CCC(NCc3nc[nH]c3C)CC2)nc(-c2ccccc2O)n1	-2.1%	35.5µM*	i	i	?
O=C(C1CC1)N1CCN(c2nccc(Nc3ccccc3Cl)n2)CC1	.	22.4µM*	-3.4%	.	?
CC(=O)Nc1cccc(-c2nc(-c3c(C)noc3C)cc3c2cc(C)n3CCN(C)C)c1	6.9%[70.6 µM]	?	?	i	79.4µM*
COc1ccc(-c2cc(-c3ccc4cn[nH]c4c3)cn3cncc23)cn1	-17.2%[70.6 µM]	44.7µM*	-9.1%[88.5 µM]	?	?
CCCC(O)CN1CCC(=O)N(Cc2ccccc2)Cc2ccccc21 (centres undefined)	.	-11.3%	.	.	?
O[C@H]1CCCC[C@@H]1NC1CCN(c2nc3ccc(Cl)cc3s2)CC1	?	10µM*	-3.3%	?	22.4µM*
O=c1c2nc(-c3cccc(O)c3)ccc2ncn1Cc1ccccn1	-2.1%[70.6 µM]	20µM*	-4.7%[88.5 µM]	i	-19.5%[172 µM]
O=C(CN1C(=O)C(c2ccccc2)=NC12CCCCC2)NC1CCCC1	-1.0%	?	i	i	28.2µM*
CNC(=O)c1cn2c(n1)CN([S+](C)(=O)[O-])CC2	.	i	-4.6%[88.5 µM]	.	i
Cc1ccc2c(n1)O[C@@H](COCc1ccccc1)CN(Cc1ccc3c(c1)OCO3)C2=O	.	12.6µM*	i	.	?
CNC(=O)CCn1ncc2cc(OCc3ccccc3-c3ccccc3C)ccc21	-17.8%[70.6 µM]	?	-3.3%[88.5 µM]	i	?
COc1ccc(C(=O)N2CCC3(CC2)CC(=O)c2ccccc2O3)cc1	-3.4%	-26.7%	-18.6%	i	?
CCc1ccc(CNC(=O)c2cc3c(N4CCCC4)nc(C)cn3n2)cc1	12.7%	?	i	i	?
CC1(C)[C@H](Cc2cc(-c3ccc(F)cc3)on2)C[C@@H]1NC1CCC1	3.7%[70.6 µM]	35.5µM*	2.0%[88.5 µM]	i	39.8µM*
CC(c1ccon1)N(C)C(=O)c1cccc(CC2CCNCC2)c1 (centres undefined)	9.0%	2.6%	i	i	i
Cn1cc(-c2cnc3[nH]cc(CC(=O)Nc4cccnc4)c3c2)cn1	0.6%[70.6 µM]	?	3.0%[88.5 µM]	i	-20.9%[172 µM]
CCOc1ccc(C(=O)Nc2ccc3c(c2)CCC(=O)N3CC(C)C)cc1	?	?	i	i	28.2µM*
CC1=C[C@@H](CNCc2ccncc2)[C@H](C(C)C)C[C@H]1Cc1nnc(-c2ccc(N(C)C)cc2)o1	-19.9%	?	1.8%	i	?
Cc1cc(C)cc(NC(=O)c2ccc3c(c2)N(C)C2CCCCCN2C3=O)c1 (centres undefined)	0.0%	-25.0%	i	i	?
CC1=Nc2cc(C(=O)NCCCN(C)C)ccc2Sc2ccc(Cl)cc21	-11.8%	22.4µM*	i	i	25.1µM*
O=C(Cc1ccsc1)N1CCC(n2cc(-c3nc(-c4ccccc4)no3)nn2)C1 (centres undefined)	-28.2%	-27.4%	i	56.2µM*	?
CC1(c2noc(-c3ccccn3)n2)CCN(C(=O)CCc2nc3ccc(Cl)cc3[nH]2)CC1	-15.8%	?	4.2%	i	50.1µM*
O=C(C1CCC1)N1CC(Oc2ccccc2-c2nc(-c3cnccn3)no2)C1	-3.5%	-14.0%	-14.0%	i	1.8%
O=C(Cc1ccccc1)NCc1ccnc2[nH]ccc12	-14.9%[70.6 µM]	-5.5%[138 µM]	i	35.5µM*	-2.6%[172 µM]
SMILES	NPR1 antag	3T3 cytotox	GPT2 inhibitor	Luciferase inh	HEK cytotox
Cc1ccc(NC(=O)CN2C(=O)NC(c3ccc(Cl)cc3)C3=C2COC3=O)c(C)c1 (centres undefined)	-19.7%	?	0.0%	i	?
O=C(CC[C@@H]1CNC(=O)[C@@H]2C[C@H](NCc3ccccn3)CN12)NCc1ccc(F)cc1	2.9%[70.6 µM]	?	i	i	?
C[C@]1(CO)[C@H]2Cc3sc(NC(=O)c4ccc(F)cc4)nc3[C@@H](CC(=O)NC3CCCCC3)[C@]2(C)CC[C@H]1O	-0.8%	?	4.3%	i	?
CC(=O)NCCC(=O)N1CCOc2c(O)cc(-c3cccc(Cl)c3)cc2C1	4.5%	-28.7%	0.9%	i	?
O=C(Nc1cccc(F)c1)C1CCCN(Cc2cccc(-c3ccc(F)cc3F)c2)C1 (centres undefined)	.	44.7µM*	-1.7%	.	20µM*
COCc1nc(C2CCCN(C(=O)Cc3ccccc3C)C2)no1 (centres undefined)	0.0%	i	i	i	-9.8%
COC(=O)[C@@H]1Cc2c([nH]c3ccccc23)[C@H]2C[C@@H](NCCN3CCOCC3)C[C@@H](c3ccc(F)c(F)c3)N21	-18.7%	28.2µM*	?	i	?
COc1ccc(CN2CCOC[C@H]2c2ncc(-c3cccc(F)c3)[nH]2)cc1	-21.6%[70.6 µM]	?	i	i	?
CO[C@H]1COCCN(C(=O)c2ccc(C#N)cc2)C1	-0.2%[70.6 µM]	i	0.6%[88.5 µM]	i	2.0%[230 µM]
CS(=O)(=O)N1C[C@H]2CCN(C(=O)c3ccc4[nH]ccc4c3)C[C@H]21	-1.5%	-10.1%	i	i	3.7%
CN(Cc1cnccn1)C(=O)c1csc2nc(-c3cccc(C(F)(F)F)c3)cn12	16.1%	?	-19.3%	?	?
Cc1cc(F)ccc1OC1CN(C(=O)c2ccccc2)C1	-13.2%[70.6 µM]	?	-2.3%[88.5 µM]	17.8µM*	?
CC(C)CNC(=O)N1CCCC(c2nc(CCOc3ccc(F)cc3)no2)C1 (centres undefined)	-20.2%	?	i	i	39.8µM*
Cc1ccc(-n2nc3n(c2=O)CCN(C(=O)c2ccccc2)C3)cc1	-0.3%	?	i	?	?
Cc1ccc(-c2ccc3nnc(CNC(=O)Cc4cccc(Cl)c4)n3n2)cc1	2.3%	i	0.6%	?	-3.4%
CCn1ccnc1CN(C)C(=O)c1cn(Cc2ccccc2F)nn1	4.4%	-10.3%	2.1%	i	-9.8%
O=C(NCC1CCCCC1)C1CN(c2ccnc3ccnn23)C1	.	-27.4%	-2.3%	.	25.1µM*
Cc1ccc(-n2c(C3CCN(C(=O)c4ccc5cc[nH]c5c4)CC3)n[nH]c2=O)cc1	1.5%	31.6µM*	-1.9%	i	9.6%
Cc1ccc(NC(=O)c2cc3n(n2)CC(c2ccc4c(c2)OCO4)OC3)cc1F (centres undefined)	?	-25.6%	i	i	39.8µM*
Cc1cc2cc(C(=O)N3CCN(c4nc5ccccc5s4)CC3)ccc2o1	?	-4.2%	i	i	?
COCC1CN(C2CCC2)CC12CCN(C(=O)CC1CCCCC1)CC2 (centres undefined)	.	?	2.2%	.	?
